Source: PubChem BioAssay
Values joined by “and” are separate entries in the source; they are usually repeats but may differ in a detail not shown here. Identical values can stand only once. Active and inactive are the calls of the source. Cut-off read from the data, not from the text of the source, unless noted: active = inhibition above about 80%; inactive = the rest.

Legend:
[1] = UWB1.289 ovarian carcinoma cell growth inhibition, synergistic combos for chromothripsis tumors, BGB or cisplatin combos (AID 1671456); details: UWB1.289 ovarian carcinoma cells, stronger effect = higher value;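 note: cells exposed to compound for four days; 0% = vehicle DMSO and 100% = killing by high DMSO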
[2] = LFS_MB_2R medulloblastoma cell growth inhibition, synergistic combos for chromothripsis tumors, cisplatin combos (AID 1671457); details: LFS_MB_2R medulloblastoma cells, stronger effect = higher value;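 note: cells exposed to compound for four days before readout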
[3] = MDA-MB-436 breast carcinoma cell growth inhibition, synergistic combos for chromothripsis tumors, BGB or cisplatin combos (AID 1671458; call rule not given here;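 note: cells exposed for 96 hours; 0% = vehicle DMSO and 100% = killing by high DMSO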); details: MDA-MB-436 breast carcinoma growth inhibition, drug combinations, stronger effect = higher value
[4] = UWB1.289_BRCA1 ovarian cancer growth, cell-based, BGB or cisplatin combinations (AID 1671459); details: UWB1.289 BRCA1 ovarian carcinoma, drug combinations, stronger effect = higher value
[5] = human astrocyte viability loss, single and combined drugs, cytotoxicity control for chromothriptic childhood tumor combination screen, cell-based, BGB or cisplatin IC20 combos (AID 1671460); details: Human astrocytes, drug combinations, stronger effect = higher value;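 note: cells exposed to compounds for 96 hours before viability readout; 0% = vehicle and 100% = killing control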
[6] = growth inhibition of BT084 medulloblastoma cells, cell-based, ICGC_MB145, cisplatin and BGB IC40 combos (AID 1671461); details: drug combinations, stronger effect = higher value;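 note: cells exposed to drugs for 96 hours; 0% = vehicle DMSO and 100% = high DMSO full killing control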
[7] = growth inhibition of RCMB18 medulloblastoma cells, cell-based, cisplatin and BGB IC40 combos (AID 1671462); details: stronger effect = higher value;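 note: cells exposed to compound for four days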
[8] = growth inhibition of CRL1545 osteosarcoma cells, cell-based, cisplatin and BGB IC20 combos (AID 1671464); details: stronger effect = higher value;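 note: cells exposed to compound for 96 hours before readout; 0% = vehicle DMSO and 100% = high DMSO killing control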
F380Y = test: modulators of BK channel variants, profiling panel, selectivity assay, cell-based, U2OS BacMam, thallium flux, beta subunits (AID 1259406;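 active = thallium flux through the channel raised or lowered by more than 3 SD from vehicle-only wells, actives on both sides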;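 note: initial slope of Thallos dye fluorescence rise after thallium is added; log ratio against the mean of 0.3% DMSO vehicle wells on the same plate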); details: at 30 µM
F380Y/beta1 = test: as above; details: at 30 µM
[9] = measured here: inhibition with BGB combination, at 0.05 µM
[10] = measured here: inhibition with cisplatin combination, at 0.05 µM
[11] = measured here: combination with cisplatin, at 0.5 µM
[12] = measured here: combination with cisplatin, at 5 µM
[13] = measured here: BGB combination, at 0.5 µM
[14] = measured here: BGB combination, at 5 µM
[15] = measured here: cisplatin combination, at 0.5 µM
[16] = measured here: cisplatin combination, at 5 µM
[17] = BGB combination, concentration series, at 5 µM
[18] = cisplatin combination, concentration series, at 5 µM
[19] = measured here: combo with BGB IC20, at 0.5 µM
[20] = measured here: combo with cisplatin IC20, at 0.5 µM
[21] = cisplatin combination, at 0.5 µM
[22] = measured here: BGB IC40 combination 0.05 uM, at 0.05 µM
[23] = measured here: BGB IC40 combination, at 0.05 µM
[24] = measured here: with BGB IC20 combination, at 0.5 µM
[25] = measured here: with cisplatin IC20 combination, at 0.5 µM

S=P(N1CC1)(N1CC1)N1CC1
inhibition ([1]; at 0.5 µM): -18.2% (inactive) and 3.65% (inactive) | inhibition [1, 9]: -11.2% and -17.2% | inhibition [1, 10]: -30.7% and -4.4% | inhibition ([2]; at 0.5 µM): -6.41% (inactive) and -22.2% (inactive) | inhibition [2, 11]: -11.5% and -15% | inhibition [2, 12]: 6.16% and -16.8% | inhibition ([3]; at 0.5 µM): 3.12% (inactive) and -15.6% (inactive) | inhibition [3, 13]: 5.95% and -18.7% | inhibition [3, 14]: 29.4% and 17.8% | inhibition [3, 15]: -1.16% and -30.9% | inhibition [3, 16]: 28.2% and 9.67% | inhibition [4, 17]: 4.52% and 17.6% | inhibition ([4]; at 0.5 µM): -8.8% (inactive) and -2.14% (inactive) | inhibition [4, 18]: 2.09% and 16% | inhibition ([5]; at 0.5 µM): -9.07% (inactive) and -1.79% (inactive) | inhibition [5, 19]: 3.46% and -2.7% | inhibition [5, 20]: -14.4% and -11.6% | inhibition ([6]; at 0.5 µM): 0.706% (inactive) and -3.22% (inactive) | inhibition [6, 21]: -14.4% and 6.01% | inhibition ([6]; cisplatin combination, at 5 µM): -20% and -51.6% | inhibition [6, 22]: -8.78% and -15.6% | inhibition ([6]; single agent, at 5 µM): -22.6% and -19.6% | inhibition ([7]; at 0.5 µM): -6.9% (inactive) and -9.28% (inactive) | inhibition ([7]; cisplatin combo, at 5 µM): -6.08% and -6.23% | inhibition [7, 23]: -9.84% and -6.48% | inhibition [7, 11]: -21.1% and 0.266% | inhibition ([7]; single agent, at 5 µM): -45.9% and -29.6% | inhibition ([8]; at 0.5 µM): -18.6% (inactive) and -31% (inactive) | inhibition [8, 24]: 7.82% and -2.28% | inhibition [8, 25]: -31.7% and -45.4% | inhibition ([8]; single agent, at 0.05 µM): -43.5% and 4.65% | inhibition ([8]; single agent, at 5 µM): -38.5% and 10.3%

Nc1nc2c(ncn2COC(CO)CO)c(=O)[nH]1
inhibition ([1]; at 0.5 µM): 8.41% (inactive) | inhibition [1, 9]: -10.6% | inhibition [1, 10]: 1.36% | inhibition ([2]; at 0.5 µM): 1.52% (inactive) | inhibition [2, 11]: 8.4% | inhibition [2, 12]: 102% | inhibition ([3]; at 0.5 µM): -1.05% (inactive) | inhibition [3, 13]: 1.08% | inhibition [3, 14]: 38.9% | inhibition [3, 15]: -7.9% | inhibition [3, 16]: 51.5% | inhibition [4, 17]: 35.4% | inhibition ([4]; at 0.5 µM): 7.28% (inactive) | inhibition [4, 18]: 66% | inhibition ([5]; at 0.5 µM): 19.3% (inactive) | inhibition [5, 19]: 14.4% | inhibition [5, 20]: 21.1% | inhibition ([6]; at 0.5 µM): 25.1% (inactive) | inhibition [6, 21]: 43% | inhibition ([6]; cisplatin combination, at 5 µM): 103% | inhibition [6, 22]: 16.9% | inhibition ([6]; single agent, at 5 µM): 107% | inhibition ([7]; at 0.5 µM): 15.7% (inactive) | inhibition ([7]; cisplatin combo, at 5 µM): 102% | inhibition [7, 23]: 12.8% | inhibition [7, 11]: 27.1% | inhibition ([7]; single agent, at 5 µM): 88.8% | inhibition ([8]; at 0.5 µM): 44.7% (inactive) | inhibition [8, 24]: 29.8% | inhibition [8, 25]: 52.1% | inhibition ([8]; single agent, at 0.05 µM): 3.9% | inhibition ([8]; single agent, at 5 µM): 93.9% | log fold change Tl+ flux (F380Y): -0.00258 (inactive) | log fold change Tl+ flux (F380Y/beta1): 0.0388 (inactive)

Cc1nc2ccc(CN(C)c3ccc(C(=O)N[C@@H](CCC(=O)O)C(=O)O)s3)cc2c(=O)[nH]1
inhibition ([1]; at 0.5 µM): 29.7% (inactive) | inhibition [1, 9]: -4.8% | inhibition [1, 10]: 1.64% | inhibition ([2]; at 0.5 µM): -17.1% (inactive) | inhibition [2, 11]: -12.9% | inhibition [2, 12]: -18.4% | inhibition ([3]; at 0.5 µM): 44.2% (inactive) | inhibition [3, 13]: 26.6% | inhibition [3, 14]: 17.5% | inhibition [3, 15]: 47.7% | inhibition [3, 16]: 45.6% | inhibition [4, 17]: 48.7% | inhibition ([4]; at 0.5 µM): 42.1% (inactive) | inhibition [4, 18]: 59.8% | inhibition ([5]; at 0.5 µM): -0.43% (inactive) | inhibition [5, 19]: 3.56% | inhibition [5, 20]: 0.651% | inhibition ([6]; at 0.5 µM): -1.53% (inactive) | inhibition [6, 21]: 4.81% | inhibition ([6]; cisplatin combination, at 5 µM): -0.041% | inhibition [6, 22]: -15.2% | inhibition ([6]; single agent, at 5 µM): -10.4% | inhibition ([7]; at 0.5 µM): -20.8% (inactive) | inhibition ([7]; cisplatin combo, at 5 µM): 14% | inhibition [7, 23]: -41.8% | inhibition [7, 11]: -4.37% | inhibition ([7]; single agent, at 5 µM): -40.1% | inhibition ([8]; at 0.5 µM): -1.83% (inactive) | inhibition [8, 24]: 13.9% | inhibition [8, 25]: -9.68% | inhibition ([8]; single agent, at 0.05 µM): 0.207% | inhibition ([8]; single agent, at 5 µM): 28.5% | log fold change Tl+ flux (F380Y): -0.025 (inactive) | log fold change Tl+ flux (F380Y/beta1): -0.0237 (inactive)

CN(C)CC/C=C1/c2ccccc2COc2ccc(CC(=O)O)cc21
log fold change Tl+ flux (F380Y): 0.0275 (inactive) | log fold change Tl+ flux (F380Y/beta1): 0.0119 (inactive)

Nc1nc2c(ncn2CCC(CO)CO)c(=O)[nH]1
inhibition ([1]; at 0.5 µM): -12.6% (inactive) and 3.48% (inactive) | inhibition [1, 9]: -7.99% and -7.52% | inhibition [1, 10]: -19.6% and -12.5% | inhibition ([2]; at 0.5 µM): -3.59% (inactive) and -17% (inactive) | inhibition [2, 11]: -6.24% and -17.7% | inhibition [2, 12]: 9.1% and -63% | inhibition ([3]; at 0.5 µM): -1.2% (inactive) and -23.3% (inactive) | inhibition [3, 13]: 8.81% and -18.4% | inhibition [3, 14]: 4.8% and -29% | inhibition [3, 15]: -6.71% and -45.8% | inhibition [3, 16]: 5.49% and -36% | inhibition [4, 17]: -16.8% and -15.8% | inhibition ([4]; at 0.5 µM): -10.2% (inactive) and 1.59% (inactive) | inhibition [4, 18]: 4.16% and 10.4% | inhibition ([5]; at 0.5 µM): 6.25% (inactive) and 7.18% (inactive) | inhibition [5, 19]: 34.9% and 5.65% | inhibition [5, 20]: -9.35% and -4.75% | inhibition ([6]; at 0.5 µM): 8.52% (inactive) and -29.3% (inactive) | inhibition [6, 21]: -11.9% and -14.8% | inhibition ([6]; cisplatin combination, at 5 µM): -3.68% and -10.8% | inhibition [6, 22]: 45.4% and 1.15% | inhibition ([6]; single agent, at 5 µM): -12.8% and -18.7% | inhibition ([7]; at 0.5 µM): 0.33% (inactive) and -16.2% (inactive) | inhibition ([7]; cisplatin combo, at 5 µM): 3.43% and -89.1% | inhibition [7, 23]: 3.48% and 8.53% | inhibition [7, 11]: -3.27% and -9.97% | inhibition ([7]; single agent, at 5 µM): -16.9% and 37.5% | inhibition ([8]; at 0.5 µM): -5.94% (inactive) and 9.73% (inactive) | inhibition [8, 24]: -31% and 11.5% | inhibition [8, 25]: 6.57% and 6.77%
